This note sets out measurements from PubChem BioAssay (EPA / NIEHS).

Inconclusive results are not listed. The source holds several records for some structures; these can differ, active in one and inactive in another. Activity calls are given as the source filed them. Rule for the calls, unless noted: active = hit-call score of the fitted dose curve at least 0.9, where 1 is the maximum; inconclusive = response in the unintended direction; inactive = score below 0.9.

For assay [1], the target named is Estrogen receptor beta (Homo sapiens) (UniProt Q92731). The experiment in a line: OT_ER_ERbERb_1440: Odyssey Thera (OT) 24-hour HEK293T Protein-Complementation Assay for Estrogen Receptor-beta/-beta Homodimer (AID 2283380).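 Note: fluorescence gain from ER beta LBD homodimer complementation read by laser scanning cytometry; scored as signal increase over DMSO baseline for both agonists and antagonists.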 In a few lines: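 HEK293T cells stably expressing human ER-beta LBD (aa 310-547) PCA homodimer pair, dosed 24 h; formaldehyde-fixed, Draq5-stained. Readout: increase in nuclear (agonist) or nuclear plus cytoplasmic (antagonist) fluorescence intensity versus DMSO, gain-of-signal fitting.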
Estrogen receptor beta (Homo sapiens), sequence (Q92731 whole entry, looked up, the tested form may be a part): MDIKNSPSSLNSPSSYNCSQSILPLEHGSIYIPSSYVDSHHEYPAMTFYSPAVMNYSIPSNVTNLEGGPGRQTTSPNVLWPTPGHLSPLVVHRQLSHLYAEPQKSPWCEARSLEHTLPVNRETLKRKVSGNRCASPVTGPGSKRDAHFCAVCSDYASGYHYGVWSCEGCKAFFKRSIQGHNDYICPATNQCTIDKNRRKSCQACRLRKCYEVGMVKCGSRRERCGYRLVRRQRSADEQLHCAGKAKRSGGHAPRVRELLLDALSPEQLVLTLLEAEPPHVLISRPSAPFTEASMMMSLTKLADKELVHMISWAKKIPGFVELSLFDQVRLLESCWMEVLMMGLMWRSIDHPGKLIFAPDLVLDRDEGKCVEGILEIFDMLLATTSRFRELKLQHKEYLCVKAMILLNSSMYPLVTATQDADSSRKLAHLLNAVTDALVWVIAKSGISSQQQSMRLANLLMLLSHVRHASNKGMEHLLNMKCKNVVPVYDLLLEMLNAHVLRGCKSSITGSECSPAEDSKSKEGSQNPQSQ

The target of assay [2] is Estrogen receptor (Homo sapiens) (UniProt P03372). The experiment in a line: OT_ERa_GFPERaERE_0480: Odyssey Thera (OT) 8-hour HeLa Transcription Induction Assay for Estrogen Receptor (AID 2283381; active = hit-call score of the fitted dose curve at least 0.9, where 1 is the maximum; inactive = score below 0.9). In outline:
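HeLa cells expressing GFP reporter under estrogen response element, imaged 8 h after dosing. GFP induction quantified by high-content fluorescence microscopy image analysis; gain of signal fitted versus DMSO.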

For assay [3] the target is unchanged. The experiment in a line: OT_ERa_GFPERaERE_0120: Odyssey Thera (OT) 2-hour HeLa Transcription Induction Assay for Estrogen Receptor (AID 2283382). In outline:
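HeLa cells were dosed for 2 h, then GFP reporter induction was quantified by fluorescence microscopy with high-content image analysis. Gain of signal fitted against DMSO baseline.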

For assay [4], the target named is Bile acid receptor (Homo sapiens) (UniProt Q96RI1). The experiment in a line: OT_FXR_FXRSRC1_0480: Odyssey Thera (OT) 8-hour HEK293T Protein-Complementation Assay for Farnesoid X receptor/SRC-1 Co-activator (AID 2283383). In outline:
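HEK293T protein-fragment complementation assay: FXR and SRC-1 coactivator are fused to reporter fragments, and their interaction restores a fluorescent reporter. Readout was taken 8 h after dosing, with gain of signal fit relative to DMSO.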

Assay [5] shares this target. In words: OT_FXR_FXRSRC1_1440: Odyssey Thera (OT) 24-hour HEK293T Protein-Complementation Assay for Farnesoid X receptor/SRC-1 Co-activator (AID 2283384). In a few lines:
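HEK293T cells, 24 h after chemical dosing. FXR–SRC-1 coactivator interaction read as fluorescence from protein-fragment complementation of a split reporter. Gain of signal fitted against DMSO baseline.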

In assay [6] the target is Retinoic acid receptor RXR-alpha (Homo sapiens) (UniProt P19793). In words: OT_NURR1_NURR1RXRa_0480: Odyssey Thera (OT) 8-hour HEK293T Protein Complementation Assay for Nurr1/retinoid X receptor (RXR) (AID 2283385). In outline:
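HEK293T cells expressing Nurr1 and RXRα fused to reporter fragments (protein-fragment complementation); fluorescence measured 8 h after dosing. Gain of signal fitted relative to DMSO.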

For assay [7] the target is unchanged. The experiment in a line: OT_NURR1_NURR1RXRa_1440: Odyssey Thera (OT) 24-hour HEK293T Protein Complementation Assay for Nurr1/retinoid X receptor (RXR) (AID 2283386). In a few lines:
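HEK293T protein-fragment complementation of Nurr1 and RXRα fused to reporter fragments; compounds 24 h. Fluorescence gain from reconstituted reporter fitted versus DMSO.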

Assay [8] addresses Peroxisome proliferator-activated receptor gamma (Homo sapiens) (UniProt P37231). The experiment in a line: OT_PPARg_PPARgSRC1_0480: Odyssey Thera (OT) 8-hour Protein-Complementation Assay for Peroxisome Proliferator-activated Receptor Gamma / SRC-1 Co-activator (AID 2283387).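 Note: nuclear to cytoplasmic split Venus YFP fluorescence ratio reporting PPARg SRC-1 interaction.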 In a few lines: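 Protein-fragment complementation of split Venus YFP reports PPARg/SRC-1 interaction in HEK293T (transfected 48 h before treatment), exposed 8 h. Readout: N/C fluorescence ratio at 488 nm from imaging, Draq5 for segmentation, positive fit relative to DMSO.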

Assay [9] deals with mouse Estrogen Receptor alpha (Era), Esr1 (gene 13982) (UniProt P19785). The experiment in a line: NVS_NR_mERa: NovaScreen (NVS) Nuclear Receptor Binding Assay for mouse Estrogen Receptor alpha (Era) (AID 2283378).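 Note: hit means loss of bound radioligand signal relative to DMSO.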 In outline: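 Extracted mouse Era incubated with tritiated or iodinated radioligand plus test chemical, 18 h. Bound fraction separated on filters, counted by scintillation. DMSO = negative control/baseline; duplicate single-point at 25 uM, then concentration-response follow-up.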
mouse Estrogen Receptor alpha (Era), Esr1 (gene 13982), sequence (P19785 whole entry, looked up): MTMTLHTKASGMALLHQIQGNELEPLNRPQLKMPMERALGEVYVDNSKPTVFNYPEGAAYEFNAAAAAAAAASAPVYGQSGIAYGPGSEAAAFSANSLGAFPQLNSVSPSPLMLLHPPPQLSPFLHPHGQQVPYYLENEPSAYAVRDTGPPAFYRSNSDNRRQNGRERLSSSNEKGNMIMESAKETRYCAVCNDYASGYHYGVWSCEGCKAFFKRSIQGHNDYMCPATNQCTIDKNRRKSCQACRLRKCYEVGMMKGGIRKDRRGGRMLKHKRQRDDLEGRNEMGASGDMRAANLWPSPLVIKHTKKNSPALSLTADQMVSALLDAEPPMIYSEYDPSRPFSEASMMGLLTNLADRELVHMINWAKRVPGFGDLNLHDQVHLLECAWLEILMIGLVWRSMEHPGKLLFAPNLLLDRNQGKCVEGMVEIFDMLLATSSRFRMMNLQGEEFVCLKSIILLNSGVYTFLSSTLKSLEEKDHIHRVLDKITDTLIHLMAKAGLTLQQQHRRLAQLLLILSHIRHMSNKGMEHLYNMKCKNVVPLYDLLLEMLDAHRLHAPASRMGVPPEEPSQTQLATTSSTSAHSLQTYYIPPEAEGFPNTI

Assay [10] concerns the target Agonist Androgen Response Element (ARE), AR (gene 367) (UniProt P10275). The experiment in a line: OT_AR_ARELUC_AG_1440: Odyssey Thera (OT) 24-hour CHO-K1 Luciferase Assay for Agonist Androgen Response Element (ARE) (AID 2283379). In a few lines: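 Seed CHO-K1 cells; dose compounds for 24 h; add D-luciferin plus ATP in PBS; read luminescence. Signal increase relative to vehicle defines agonist activity, with at least 3 replicate wells per sample.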

Agonist Androgen Response Element (ARE), AR (gene 367), sequence (P10275 whole entry, looked up): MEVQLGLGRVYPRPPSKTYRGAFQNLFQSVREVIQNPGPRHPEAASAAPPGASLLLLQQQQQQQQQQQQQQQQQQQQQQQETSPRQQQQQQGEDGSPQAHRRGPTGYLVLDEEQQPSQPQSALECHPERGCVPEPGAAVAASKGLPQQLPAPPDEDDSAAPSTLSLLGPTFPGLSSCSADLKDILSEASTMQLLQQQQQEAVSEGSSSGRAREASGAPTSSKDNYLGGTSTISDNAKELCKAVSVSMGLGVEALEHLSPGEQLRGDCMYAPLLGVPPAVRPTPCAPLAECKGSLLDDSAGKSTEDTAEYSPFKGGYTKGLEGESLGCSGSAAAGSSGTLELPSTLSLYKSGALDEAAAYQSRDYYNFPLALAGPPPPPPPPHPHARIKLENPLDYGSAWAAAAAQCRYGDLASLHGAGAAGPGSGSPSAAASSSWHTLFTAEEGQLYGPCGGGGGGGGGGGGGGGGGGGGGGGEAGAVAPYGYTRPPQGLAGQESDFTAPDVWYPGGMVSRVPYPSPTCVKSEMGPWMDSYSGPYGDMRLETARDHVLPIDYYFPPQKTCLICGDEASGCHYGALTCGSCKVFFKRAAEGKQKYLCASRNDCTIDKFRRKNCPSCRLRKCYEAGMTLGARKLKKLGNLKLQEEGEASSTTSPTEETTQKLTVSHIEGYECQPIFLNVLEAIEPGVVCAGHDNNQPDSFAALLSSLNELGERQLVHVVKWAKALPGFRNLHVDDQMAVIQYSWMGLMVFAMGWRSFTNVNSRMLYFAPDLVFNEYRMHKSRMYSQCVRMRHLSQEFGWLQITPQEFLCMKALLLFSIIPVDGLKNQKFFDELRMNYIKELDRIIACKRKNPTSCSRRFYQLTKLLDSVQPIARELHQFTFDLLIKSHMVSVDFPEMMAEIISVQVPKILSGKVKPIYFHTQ
Peroxisome proliferator-activated receptor gamma (Homo sapiens), sequence (P37231 whole entry, looked up, the tested form may be a part): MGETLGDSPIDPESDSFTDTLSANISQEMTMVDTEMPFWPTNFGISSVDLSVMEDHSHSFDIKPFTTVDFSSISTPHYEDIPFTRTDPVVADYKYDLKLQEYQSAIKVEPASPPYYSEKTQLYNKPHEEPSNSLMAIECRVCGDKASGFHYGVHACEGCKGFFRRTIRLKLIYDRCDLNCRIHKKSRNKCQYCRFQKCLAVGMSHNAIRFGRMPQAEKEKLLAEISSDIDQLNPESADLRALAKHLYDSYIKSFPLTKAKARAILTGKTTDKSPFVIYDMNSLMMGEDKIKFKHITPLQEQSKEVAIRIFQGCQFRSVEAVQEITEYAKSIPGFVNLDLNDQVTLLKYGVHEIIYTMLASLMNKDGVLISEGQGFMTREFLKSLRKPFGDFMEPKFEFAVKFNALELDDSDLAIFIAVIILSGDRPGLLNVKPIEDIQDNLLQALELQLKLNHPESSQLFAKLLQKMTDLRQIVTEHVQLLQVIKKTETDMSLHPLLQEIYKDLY
Estrogen receptor (Homo sapiens), sequence (P03372 whole entry, looked up): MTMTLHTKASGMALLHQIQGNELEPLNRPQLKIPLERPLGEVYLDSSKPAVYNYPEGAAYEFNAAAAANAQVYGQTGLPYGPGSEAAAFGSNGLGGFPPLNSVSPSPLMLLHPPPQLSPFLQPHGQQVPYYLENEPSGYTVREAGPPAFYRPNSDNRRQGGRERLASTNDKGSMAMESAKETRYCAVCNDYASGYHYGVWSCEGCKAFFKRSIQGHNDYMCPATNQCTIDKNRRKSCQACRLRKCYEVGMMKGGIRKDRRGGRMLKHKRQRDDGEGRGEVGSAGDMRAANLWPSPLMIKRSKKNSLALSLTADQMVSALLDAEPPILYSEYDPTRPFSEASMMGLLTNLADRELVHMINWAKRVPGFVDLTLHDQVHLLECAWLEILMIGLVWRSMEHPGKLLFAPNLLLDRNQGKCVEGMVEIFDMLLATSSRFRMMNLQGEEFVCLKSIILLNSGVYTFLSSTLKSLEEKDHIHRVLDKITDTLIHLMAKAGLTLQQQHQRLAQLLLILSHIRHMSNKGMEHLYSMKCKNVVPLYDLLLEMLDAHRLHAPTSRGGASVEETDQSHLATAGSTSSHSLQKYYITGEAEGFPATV
Retinoic acid receptor RXR-alpha (Homo sapiens), sequence (P19793 whole entry, looked up, the tested form may be a part): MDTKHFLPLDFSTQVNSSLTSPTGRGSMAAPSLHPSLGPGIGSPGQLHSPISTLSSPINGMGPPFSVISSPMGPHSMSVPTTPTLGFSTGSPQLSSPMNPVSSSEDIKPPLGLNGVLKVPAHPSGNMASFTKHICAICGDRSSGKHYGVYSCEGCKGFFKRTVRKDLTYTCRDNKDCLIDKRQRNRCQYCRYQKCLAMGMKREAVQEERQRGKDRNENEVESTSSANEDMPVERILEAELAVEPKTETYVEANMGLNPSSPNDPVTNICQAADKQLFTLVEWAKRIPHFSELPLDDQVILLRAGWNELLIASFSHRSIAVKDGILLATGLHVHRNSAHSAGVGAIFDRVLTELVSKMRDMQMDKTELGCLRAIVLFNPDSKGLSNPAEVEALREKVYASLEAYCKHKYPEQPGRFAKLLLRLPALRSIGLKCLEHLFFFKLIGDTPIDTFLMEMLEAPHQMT
Bile acid receptor (Homo sapiens), sequence (Q96RI1 whole entry, looked up, the tested form may be a part): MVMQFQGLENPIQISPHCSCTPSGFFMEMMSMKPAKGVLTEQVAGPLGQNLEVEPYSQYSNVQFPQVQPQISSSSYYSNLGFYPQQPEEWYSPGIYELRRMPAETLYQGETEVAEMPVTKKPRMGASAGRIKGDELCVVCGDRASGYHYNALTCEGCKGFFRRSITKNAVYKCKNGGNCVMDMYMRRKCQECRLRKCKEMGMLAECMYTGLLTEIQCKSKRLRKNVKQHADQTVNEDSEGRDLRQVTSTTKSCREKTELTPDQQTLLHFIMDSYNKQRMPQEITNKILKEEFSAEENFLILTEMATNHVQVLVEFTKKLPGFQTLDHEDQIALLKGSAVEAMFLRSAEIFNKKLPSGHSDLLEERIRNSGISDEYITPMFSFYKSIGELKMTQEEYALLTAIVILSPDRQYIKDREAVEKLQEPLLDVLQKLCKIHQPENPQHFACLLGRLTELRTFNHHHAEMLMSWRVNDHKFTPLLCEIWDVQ

For `CC1(C)C(C(=O)OC(C#N)c2cccc(Oc3ccccc3)c2)C1(C)C` (stereo not drawn), the result in assay [1], in assay [2], in assay [3], in assay [6], in [7] and in [8] was inactive. Besides, the AC50 in [4] is 2.05 µM (active); in assay [5], 5.39 µM (active).
`CS(=O)(=O)c1cc(C(F)(F)F)ccc1C(=O)c1cnoc1C1CC1`: the call in assay [1], in assay [2], in [3], in assay [6], in assay [7] and in [8] was inactive.
Turning to `COc1cc(Cl)c(OC)cc1Cl`, the call in assay [1], in assay [2], in [3], in assay [6], in [7] and in [8] was inactive.
`CCOc1nc(F)cc2nc(S(=O)(=O)Nc3c(Cl)cccc3Cl)nn12`: the outcome in [1], in assay [2], in [3], in [6], in [7] and in assay [8] was inactive.
Regarding `CNC(=O)Oc1cccc2ccccc12`, the call in assay [9], in [2], in assay [5] and in assay [6] was inactive.
Turning to `CCCCOCN(C(=O)CCl)c1c(CC)cccc1CC`, the outcome in assay [1], in [3], in assay [6] and in assay [8] was inactive. For the same molecule, the figures for the AC50 in assay [2], in assay [4] and in [5] were 71.3 µM (active), 50 µM (active) and 75.1 µM (active), respectively.
As for `COc1cc(OC)nc(NC(=O)NS(=O)(=O)c2ncccc2OCC(F)(F)F)n1`, the molecule was classed as inactive in assay [1], in assay [2], in assay [3], in [4], in assay [5] and in [8].
In the case of `Nc1c(Cl)c(F)nc(OCC(=O)O)c1Cl`, the outcome in assay [10], in assay [1], in [2], in assay [3], in assay [7] and in [8] was inactive.
As to `COc1ccc(-c2ccccc2)cc1NNC(=O)OC(C)C`, the molecule was classed as inactive in [10], in assay [1], in assay [2], in assay [3], in assay [4] and in [5]. For the same molecule, the molecule was called inactive in assay [6], in [7] and in assay [8].
Take `CS(=O)(=O)c1ccc(C(=O)C2C(=O)CCCC2=O)c([N+](=O)[O-])c1`: the result in [1], in assay [2], in assay [3], in [4], in [5] and in [6] was inactive. Besides, the molecule was called inactive in assay [8].
On to `O=C(O)c1c(Cl)ccc2cc(Cl)cnc12`, for which the result in [1], in assay [2], in assay [3], in assay [4], in assay [5] and in [6] was inactive. In addition, in [8], the result was inactive.
For `CCCC(=NOCC)C1=C(O)CC(CC(C)SCC)CC1=O` (stereo not drawn), the molecule was called inactive in [9], in assay [1], in assay [2], in assay [3], in assay [6] and in assay [8].
Regarding `CCCN(CC)CC1COC2(CCC(C(C)(C)C)CC2)O1` (stereo not drawn), the call in assay [1], in [2], in [3] and in [6] was inactive. For the same molecule, the AC50 in assay [6] was 50 µM (active).
Regarding `CCC(C)n1c(=O)[nH]c(C)c(Br)c1=O` (stereo not drawn), the molecule was called inactive in assay [1], in assay [2], in [3], in assay [4], in assay [5] and in assay [6]. In assay [8], the molecule was called inactive.
Consider `COC(=O)N(C(=O)N1CO[C@@]2(C(=O)OC)Cc3cc(Cl)ccc3C2=N1)c1ccc(OC(F)(F)F)cc1`, for which the call in assay [10], in assay [1], in assay [2], in [3], in assay [6] and in assay [7] was inactive. In addition, in [8], the molecule was classed as inactive.
As to `COC(=O)c1c(C(F)F)nc(C(F)(F)F)c(C2=NCCS2)c1CC(C)C`, the molecule was classed as inactive in assay [10], in [2], in [3], in assay [6] and in assay [8]. In addition, in [1], the half-maximal activity concentration (AC50) was 43.7 µM (active).
Consider `CSC(=O)c1c(C(F)F)nc(C(F)(F)F)c(C(=O)SC)c1CC(C)C`, for which the AC50 in assay [1] is 21.5 µM (active); in assay [7] it was 69.6 µM (active). The result in assay [2], in [3], in [6], in assay [7] and in assay [8] was inactive.
For the molecule `Clc1cccc(C(Cl)(Cl)Cl)n1`, the result in assay [10], in assay [1], in assay [2], in assay [3], in assay [4] and in assay [5] was inactive. Also, the molecule was classed as inactive in [6] and in assay [8].

For orientation: AC50 means the concentration giving half of the maximal activity seen.
